Results reported in PubChem BioAssay (EPA / NIEHS).
Results filed as inconclusive are left out. Active and inactive are the calls of the source. Rule for the calls: active = hit-call score of the fitted dose curve at least 0.9, where 1 is the maximum; inconclusive = response in the unintended direction; inactive = score below 0.9.

What follows are molecules tested against rat Opioid Receptor, Non-selective Sodium (Na+) Binding, Oprm1 (gene 25601) (UniProt P33535) (assay: NVS_GPCR_rOpiate_NonSelectiveNa: NovaScreen (NVS) G Protein-Coupled Receptor Assay for rat Opioid Receptor, Non-selective Sodium (Na+) Binding (AID 2283311)).
Chain of rat Opioid Receptor, Non-selective Sodium (Na+) Binding, Oprm1 (gene 25601) (P33535 whole entry, looked up): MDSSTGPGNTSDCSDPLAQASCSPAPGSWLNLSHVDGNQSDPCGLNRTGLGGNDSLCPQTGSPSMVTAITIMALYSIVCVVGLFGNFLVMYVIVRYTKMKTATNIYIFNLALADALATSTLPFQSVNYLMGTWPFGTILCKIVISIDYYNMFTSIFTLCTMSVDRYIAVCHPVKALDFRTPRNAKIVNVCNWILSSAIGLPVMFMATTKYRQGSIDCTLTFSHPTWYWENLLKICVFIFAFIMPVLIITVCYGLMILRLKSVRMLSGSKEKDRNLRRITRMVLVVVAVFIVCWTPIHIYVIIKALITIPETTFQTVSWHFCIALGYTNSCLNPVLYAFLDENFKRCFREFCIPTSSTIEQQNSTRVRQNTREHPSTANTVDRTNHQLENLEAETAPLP
Description: NVS_GPCR_rOpiate_NonSelectiveNa is a biochemical, single-readout assay that uses extracted gene-proteins from Rat forebrain membranes in a tissue-based cell-free assay. Measurements were taken 1.5 hours after chemical dosing in a 48-well plate.NVS_GPCR_rOpiate_NonSelectiveNa is one of one assay component(s) measured or calculated from the NVS_GPCR_rOpiate_NonSelectiveNa assay. It is designed to make measurements of radioligand binding, a form of binding reporter, as detected with scintillation counting signals by Filter-based radiodetection technology.Data from the assay component NVS_GPCR_rOpiate_NonSelectiveNa was analyzed into 1 assay endpoint. This assay endpoint, NVS_GPCR_rOpiate_NonSelectiveNa, was analyzed in the positive analysis fitting direction relative to DMSO as the negative control and baseline of activity. Using a type of binding reporter, loss-of-signal activity can be used to understand changes in the binding as they relate to the gene Oprm1. Furthermore, this assay endpoint can be referred to as a primary readout, because the performed assay has only produced 1 assay endpoint. To generalize the intended target to other relatable targets, this assay endpoint is annotated to the gpcr intended target family, where the subfamily is rhodopsin-like receptor.
Binding assays used specific radioligands (tritiated, iodinated) with non-radioactive competitive displacement ligands in agonist or antagonist protocols (as indicated) and various reference compounds and inhibitors to titrate specific binding to receptors and transporters. Most enzyme assays (CYPs, kinases, phosphatases, proteases, HDACs) used recombinant protein and specific substrates (fluorescence mostly, some colorimetric and radioactive) and inhibitors, followed by a biochemical separation of substrate and product. All assays for the biochemical HTS were initially run in duplicate at a single concentration (10 uM for CYP450 assays and 25 uM for all others). Assay-chemical combinations meeting a pre-defined threshold (e.g., 30% inhibition and other criteria defined below) were then run in singleton concentration-response format with maximum concentration of 20 uM for CYPs and 50 uM for all others. Each assay was run with positive and negative controls, and concurrent controls on every plate. The follow-up (secondary) screen tested active chemical-pairs in concentration series, as well as a few additional assays not tested in the primary screen, some selected negative inactives, and several cases re-run in the concentration series for confirmatory purposes.

Structure (SMILES) | outcome | AC50
CC(C)(c1cc(Br)c(O)c(Br)c1)c1cc(Br)c(O)c(Br)c1 | inactive | 
CN(C)C(=O)C1(N2CCCCC2)CCN(CC[C@@]2(c3ccc(Cl)c(Cl)c3)CN(C(=O)c3ccccc3)CCO2)CC1 |  | 3.48 µM (active)
CN(C[C@@H](CC[N+]12CCC(C3CCCCC3)(CC1)CC2)c1ccc(Cl)c(Cl)c1)C(=O)c1cc(C(F)(F)F)cc(C(F)(F)F)c1 |  | 12.5 µM (active)
Cc1occc1C(=O)Nc1ccc(C(=O)N2CCC(F)(F)/C(=C\C(=O)N3CCC(N4CCCCC4)CC3)c3ccccc32)cc1 |  | 5.68 µM (active)
Cc1cc(F)ccc1-c1cc(N2CC[C@@H](O)[C@H]2CO)ncc1N(C)C(=O)C(C)(C)c1cc(C(F)(F)F)cc(C(F)(F)F)c1 | inactive | 
CCCCOC(=O)c1ccc(O)cc1 |  | 25 µM (active)
CC(O)CC(C)(C)O (stereo not drawn) | inactive | 
CCN(CC)C(=O)c1cc(S(=O)(=O)Cc2ccccc2)c(N2CCC(c3ccccc3)CC2)cc1N(CC)CCN(C)C | inactive | 
C[C@]12CC[C@@H]3c4ccc(O)cc4CC[C@H]3[C@@H]1CC[C@H]2O | inactive | 
CCN(Cc1cccnc1)C(=O)c1cccc(Cl)c1[C@]1(C)C(=O)N(Cc2ccc(OC)cc2OC)c2ccc(Cl)cc21 |  | 13.9 µM (active)
COc1ccc2cc(S(=O)(=O)N[C@H](CC(=O)N[C@H](Cc3ccc(CN4[C@H](C)CCC[C@@H]4C)cc3)C(=O)N(C)C(C)C)c3ccc4c(c3)OCO4)ccc2c1 |  | 4.72 µM (active)
CN(C)c1ccc(C(=C2C=CC(=[N+](C)C)C=C2)c2ccc(N(C)C)cc2)cc1 |  | 9.72 µM (active)
COc1cc(C(=O)NC2CCN(C)CC2)ccc1Nc1ncc2c(n1)N(C1CCCC1)CC(F)(F)C(=O)N2C | inactive | 
C[C@]12CC[C@@H]3c4ccc(O)cc4CC[C@H]3[C@@H]1CCC2=O |  | 13.9 µM (active)
COc1cccc([C@H](O)C2CCN(CCc3ccc(F)cc3)CC2)c1OC |  | 15.7 µM (active)
O=c1c(-c2ccc(O)cc2)coc2cc(O)cc(O)c12 | inactive | 
NCc1cccc(C2CCN(C(=O)c3ccc(C#Cc4ccccc4F)o3)CC2)c1 |  | 11.2 µM (active)
Clc1ccccc1C(c1ccccc1)(c1ccccc1)n1ccnc1 | inactive | 
